Molecules are shown by their SMILES. Inconclusive results are not listed. A number with no mark means an inactive call. The source made the active and inactive calls. The call rests on the fitted dose curve; in most records, active means well fitted inhibition curve with a large enough effect; inconclusive means small, poorly fitted or top-dose-only effect; inactive means flat fitted curve, though single readings scatter.
On the % scale 0 is the no-effect control and ±100 the full control effect; potency means the concentration at half of the fitted maximal effect.

The subject of one experiment is CRL-7250. Kind of experiment: Cytotoxic Profiling of Annotated Libraries Using Quantitative High-Throughput Screening (AID 1296008). Further: nearly all actives have a fitted effect of over 60% in size. The note with it: Five cell lines viability, CellTiter-Glo ATP luminescence, 48-72 h; max response: active compounds read low. In a few lines:
(§1)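 Compounds were pin-transferred onto cells and incubated 48 or 72 hr at 37 degree Celsius, 95% humidity. CellTiter-Glo was added, plates sat 10 min at room temperature, then ATP-coupled luminescence was imaged as the viability read-out.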
(In general: Cellular ATP, detected with luciferase, serves as a proxy for viable cell number.)
As for `Cc1ccc(CNc2ncnc3ccc(-c4ccc(CO)o4)cc23)o1`, the max response was -10.7%. Regarding `C/C(=C/CO)CCC1C(C)CCC2C(C)(C)CCCC12C` (stereo unspecified), the max response is -3.35%.

For `C[C@@H]1O[C@@H](O[C@H]2CC[C@@]3(C)C(CC[C@]4(C)C3CC=C3[C@@H]5CC(C)(C)CC[C@]5(C(=O)O[C@@H]5O[C@H](CO)[C@@H](O)[C@H](O)[C@H]5O)CC[C@]34C)[C@]2(C)CO)[C@H](O)[C@H](O[C@@H]2O[C@H](CO)[C@@H](O)[C@H](O)[C@H]2O)[C@H]1O` (stereo partly specified), the max response is 1.26%. With `C[C@H](Nc1cc2c(-c3ccc4c(c3)OCO4)noc2cn1)c1ccccc1`, the max response is 3%. As to `O=C(N[C@H](Cc1cscn1)C(=O)N[C@@H](CC1CCCCC1)[C@@H](O)[C@@H](O)C1CC1)c1nc2ccccc2[nH]1`, the max response is 0.844%. On the same count and under the same terms, the figure for `O=C(NCCCc1ccccc1)C1CCC(CNS(=O)(=O)c2cccc3nsnc23)CC1` (stereo unspecified) is -1.65%. Turning to `CC(C)c1ccc(NC(=O)Cn2cnc3c2c(=O)n(C)c(=O)n3C)cc1`, the compound was called inactive. For `C=C1C(=O)OC[C@@H]1C/C=C(\C)CC1CC(C)C(=O)O1` (stereo partly specified), the max response is -16.8%.

In another experiment the test system is HaCat. Described as above. As to conditions: Five cell lines viability, CellTiter-Glo ATP luminescence, 48-72 h; max response: active compounds read low. Summed up:
as §1
Take `C[C@@H]1C[C@H](C)CN(CCC(=O)Nc2ccc(Br)cc2)C1`: the max response is -4.42%.

Regarding `O=[N+]([O-])c1cn2c(n1)OC[C@@H](OCc1ccc(-c3ccc(OC(F)(F)F)cc3)nc1)C2`, the max response is -7.6%. On to `C=C1CCC2[C@](C)(CCC[C@@]2(C)C=O)[C@H]1CC/C(C)=C/CO` (stereo partly specified), for which the max response is 2.96%. `COc1ccc(CCc2nc3cc(-c4c(C)noc4C)ccc3n2CC(C)N2CCOCC2)cc1Cl` (stereo unspecified): the max response is -1.2%. The same measure, in the same setting: the figure for `O=C(NCC(=O)N1CCCC1)Nc1ccc2cnccc2c1` is -20.6%.

On to `C=C(C)C(=O)O[C@H]1[C@H]2C(=C)C(=O)O[C@@H]2/C=C(\CO)CC/C=C(/C=O)[C@@H]1O`, for which the max response was -13.6%. With `COc1c(C)cc(NC(=O)c2nn(Cc3ccc(F)cc3)c3c2CN(C(=O)c2ccc[nH]2)C[C@]3(C)C(N)=O)cc1C`, the max response was -0.617%. As for `Cc1[nH]c2ccccc2c1CCNCc1ccc(/C=C/C(=O)NO)cc1`, the Potency was 184 nM (active). Consider `O=C(NC1CCC1)c1ccc(C#Cc2cccc(F)c2)nc1`, for which the max response was -7.87%. On to `COc1ccc(NC(=O)C2C[C@H](C)CC[C@H]2C(C)C)cc1` (stereo partly specified), for which the max response was -2.17%. On the same count and under the same terms, the figure for `COc1cc(OC)c2c(=O)[nH]c(-c3cc(C)c(OCCO)c(C)c3)nc2c1` is 1.79%; for `CC1(C=O)CCCC2(C)C1CCC13CC(CO)C(CCC12)C3` (stereo unspecified) it is 3.29%.

On to `COc1c2c(nc3occc13)C(CC=C(C)C)(OC)C(O)CC2` (stereo unspecified), for which the max response is -1.05%. `Cn1ncnc1[C@@H]1c2n[nH]c(=O)c3cc(F)cc(c23)N[C@H]1c1ccc(F)cc1`: the max response was -18%. Consider `O=C(O)c1cccc(-c2ccc(-c3cn(C(=O)N4CCCCC4Cc4ccccc4)nn3)cc2)c1` (stereo unspecified), for which the max response is -16.1%. Take `Cc1cccc(-c2[nH]ncc2-c2ccc(F)c(-c3cnn(CCO)c3)c2)n1`: the max response was 3.16%.

As to `CC1(C)CCC2(C(=O)OC3OC(COC4OC(CO)C(O)C(O)C4O)C(O)C(O)C3O)CCC3(C)C(=CCC4C5(C)CCC(OC6OCC(O)C(O)C6O)C(C)(C)C5CCC43C)C2C1O` (stereo unspecified), the max response is -3.21%. The same measure, in the same setting: the figure for `CC(=O)O[C@@H]1[C@@H](O)[C@H](O[C@@H]2[C@@H](O)[C@@H](O)[C@H](O[C@H]3[C@H](O[C@H]4[C@H](O[C@H]5CC[C@@]6(C)C(CC[C@]7(C)C6CC=C6[C@@H]8CC(C)(C)CC[C@]8(C(=O)O)CC[C@]67C)[C@]5(C)CO)O[C@H](CO)[C@@H](O)[C@@H]4O)OC[C@@H](O)[C@@H]3O)O[C@H]2C)OC[C@H]1O` (stereo partly specified) is 3.54%; for `CN(C)CC#CCCC(=O)C(O)(c1ccccc1)C1CCC1` (stereo unspecified) it is 3%. For the compound `Cc1cn2c(n1)Cc1ccc(Cl)cc1C(c1ccc(N)cc1)=N2`, the max response was 1.21%.

Take `CC1(CO)CC(O)[C@]2(C(=O)O)CCC34CC3(C=CC3[C@]5(C)C(CC[C@]34C)C(C)(CO)[C@@H](O)[C@H](O)[C@@H]5O)C2C1` (stereo partly specified): the max response was -0.72%. As to `CC(=O)O[C@H]1C[C@@](O)(C(C)C)[C@@H]2[C@@H](OC(=O)c3ccc(O)cc3)CC(C)=CC[C@@]12C`, the max response is -1.16%. In the case of `Cc1ccc(C(C)C)c(O[C@@H]2O[C@H](CO)[C@@H](O)[C@H](O)[C@H]2O)c1`, the max response is -17.5%.

These data come from PubChem BioAssay (NCATS).
